Laboratory results: the supplement of paper PMC6555819

Experiments:
Assay in all cases: PBM binding z-score (relative to random genomic background probes); higher = stronger binding; sequences stand for … in GC…GCGATTGACAGCGTAGAATGAAGG
[1] = tested on: RARb homodimer (NR concentration 270 nM)
In short: (§1)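 Binding z-scores take random background probes as their reference. They come from custom Agilent 4×180K protein-binding microarrays incubated 1 h with ligand-free nuclear receptor dimers, with antibodies against each partner (one per run) detecting binding. Scanned fluorescence was regression-normalized.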

[2] = tested on: RARg:RXRa (NR concentration 270 nM, RXRa partner concentration 90 nM)
In short: as §1

[3] = tested on: RARg homodimer (NR concentration 270 nM)
In short: as §1

[4] = tested on: RXRa DBDmut IVT, anti-RXR (DBD mutation: RXRa K156A/R161A, NR concentration 90 nM)
In short: as §1

[5] = tested on: RXRa homodimer (NR concentration 180 nM)
In short: as §1

[6] = tested on: THRa:RXRa (NR concentration 90 nM, RXRa partner concentration 90 nM)
In short: as §1

[7] = tested on: THRa homodimer (NR concentration 90 nM)
In short: as §1

[8] = tested on: VDR:RXRa (NR concentration 270 nM, RXRa partner concentration 90 nM)
In short: as §1

[9] = tested on: VDR homodimer (NR concentration 270 nM)
In short: as §1

TCATATAGGTAAATGCTAGGTGGAAGTCCGATCT
PBM binding z-score [1]: -0.19 | PBM binding z-score [2]: 0.303 | PBM binding z-score [3]: 0.0562 | PBM binding z-score [4]: 1.28 | PBM binding z-score [5]: 0.571 | PBM binding z-score [6]: 0.0546 | PBM binding z-score [7]: -0.18 | PBM binding z-score [8]: 0.687 | PBM binding z-score [9]: 0.0417

CATGCTAGGTCATGGTCAGCTAATCTACAGTATG
PBM binding z-score [1]: 3.06 | PBM binding z-score [2]: 3.95 | PBM binding z-score [3]: 4.67 | PBM binding z-score [4]: 1.74 | PBM binding z-score [5]: 3.06 | PBM binding z-score [6]: 2.87 | PBM binding z-score [7]: 1.06 | PBM binding z-score [8]: 1.79 | PBM binding z-score [9]: 0.15

CGTACAGGGTCAGCTAGGCCAGAGTAGGGACGGC
PBM binding z-score [1]: 3.07 | PBM binding z-score [2]: 4.55 | PBM binding z-score [3]: 4.77 | PBM binding z-score [4]: 1.93 | PBM binding z-score [5]: 4.1 | PBM binding z-score [6]: 3.05 | PBM binding z-score [7]: 0.562 | PBM binding z-score [8]: 3.78 | PBM binding z-score [9]: 1.14

TAAACAGGGTCAAAGGCCAGAGTACGAATGTCGA
PBM binding z-score [1]: 3.41 | PBM binding z-score [2]: 5.73 | PBM binding z-score [3]: 4.81 | PBM binding z-score [4]: 3.1 | PBM binding z-score [5]: 7.01 | PBM binding z-score [6]: 3.51 | PBM binding z-score [7]: 0.558 | PBM binding z-score [8]: 4.92 | PBM binding z-score [9]: 3.45

CCTTACGGGTCACTCCAGGTTATAACATCGGAGT
PBM binding z-score [1]: 3 | PBM binding z-score [2]: 4.24 | PBM binding z-score [3]: 3.97 | PBM binding z-score [4]: 1.31 | PBM binding z-score [5]: 4.36 | PBM binding z-score [6]: 5.32 | PBM binding z-score [7]: 0.437 | PBM binding z-score [8]: 4.09 | PBM binding z-score [9]: 1.19

AACTCTAGGTAAGACTCAGTTCAGTGAAGAACGC
PBM binding z-score [1]: 0.462 | PBM binding z-score [2]: -0.177 | PBM binding z-score [3]: 0.0668 | PBM binding z-score [4]: 0.487 | PBM binding z-score [5]: -0.128 | PBM binding z-score [6]: 0.636 | PBM binding z-score [7]: 0.228 | PBM binding z-score [8]: 0.138 | PBM binding z-score [9]: 1.15

TCATATAGGTAAACAGCTGAAAGTCCGTAAGTTA
PBM binding z-score [1]: 0.0749 | PBM binding z-score [2]: 0.25 | PBM binding z-score [3]: 0.0863 | PBM binding z-score [4]: 1.64 | PBM binding z-score [5]: 0.623 | PBM binding z-score [6]: 0.172 | PBM binding z-score [7]: -0.236 | PBM binding z-score [8]: 1.06 | PBM binding z-score [9]: 0.162

TCTTGTAGATCATTAGAGGTTAAGAAAGTGCGCT
PBM binding z-score [1]: 1.19 | PBM binding z-score [2]: 0.881 | PBM binding z-score [3]: 0.586 | PBM binding z-score [4]: 0.77 | PBM binding z-score [5]: 1.42 | PBM binding z-score [6]: 2.67 | PBM binding z-score [7]: -0.124 | PBM binding z-score [8]: 2.09 | PBM binding z-score [9]: 0.446

TCTTGTAGATCAGCAAGTTAAGAAAGCTGGCCAA
PBM binding z-score [1]: -0.5 | PBM binding z-score [2]: -0.41 | PBM binding z-score [3]: -0.827 | PBM binding z-score [4]: 0.54 | PBM binding z-score [5]: -0.136 | PBM binding z-score [6]: -0.47 | PBM binding z-score [7]: -1.04 | PBM binding z-score [8]: 0.28 | PBM binding z-score [9]: -0.456

ACTATTAGTTGAGACGAGGGCAACCGTTAGGTTG
PBM binding z-score [1]: 1.22 | PBM binding z-score [2]: 0.448 | PBM binding z-score [3]: 0.848 | PBM binding z-score [4]: 0.599 | PBM binding z-score [5]: 0.373 | PBM binding z-score [6]: 2.62 | PBM binding z-score [7]: 0.14 | PBM binding z-score [8]: 0.546 | PBM binding z-score [9]: 0.969

TCATATAGGTAATACTGGTGAAAGTCGGCATCTA
PBM binding z-score [1]: -0.0217 | PBM binding z-score [2]: 0.407 | PBM binding z-score [3]: 0.265 | PBM binding z-score [4]: 1.59 | PBM binding z-score [5]: 0.819 | PBM binding z-score [6]: 0.113 | PBM binding z-score [7]: -0.05 | PBM binding z-score [8]: 0.963 | PBM binding z-score [9]: 0.596

CGAACTAGGTCAAGGACAGTTAATCTCCGCACGC
PBM binding z-score [1]: 3.38 | PBM binding z-score [2]: 3.88 | PBM binding z-score [3]: 4.87 | PBM binding z-score [4]: 1.65 | PBM binding z-score [5]: 2.89 | PBM binding z-score [6]: 3.09 | PBM binding z-score [7]: 2.12 | PBM binding z-score [8]: 1.6 | PBM binding z-score [9]: 0.602

CGAACTAGGTCATCCAGCACAGTGAATACATTGA
PBM binding z-score [1]: 2.79 | PBM binding z-score [2]: 4 | PBM binding z-score [3]: 4.55 | PBM binding z-score [4]: 2.13 | PBM binding z-score [5]: 2.92 | PBM binding z-score [6]: 2.85 | PBM binding z-score [7]: 1.13 | PBM binding z-score [8]: 2.34 | PBM binding z-score [9]: 1.16

AGTCAAAGTTCACTAGCTAACGTAAGATTCAGCT
PBM binding z-score [1]: 3.22 | PBM binding z-score [2]: 4.66 | PBM binding z-score [3]: 5.41 | PBM binding z-score [4]: 4.14 | PBM binding z-score [5]: 3.53 | PBM binding z-score [6]: 1.4 | PBM binding z-score [7]: -0.145 | PBM binding z-score [8]: 3.66 | PBM binding z-score [9]: 3.78

TCGAGTAGGTAAGGGGCATTCAGAATGGCGTCGA
PBM binding z-score [1]: 0.551 | PBM binding z-score [2]: -0.117 | PBM binding z-score [3]: -0.0823 | PBM binding z-score [4]: -0.0222 | PBM binding z-score [5]: 0.0821 | PBM binding z-score [6]: -0.336 | PBM binding z-score [7]: -0.325 | PBM binding z-score [8]: 0.0857 | PBM binding z-score [9]: 0.178

TAGCCTAGGACATTCAGGGGCCAGTATAGAAAGC
PBM binding z-score [1]: 0.77 | PBM binding z-score [2]: 0.352 | PBM binding z-score [3]: 0.546 | PBM binding z-score [4]: -0.698 | PBM binding z-score [5]: -0.1 | PBM binding z-score [6]: 0.588 | PBM binding z-score [7]: -0.132 | PBM binding z-score [8]: -0.174 | PBM binding z-score [9]: -0.236

CCGAGTAGCTTATGGGGCATTCAGGCAACGGTGA
PBM binding z-score [1]: -0.2 | PBM binding z-score [2]: -0.278 | PBM binding z-score [3]: -0.43 | PBM binding z-score [4]: 0.0685 | PBM binding z-score [5]: -0.245 | PBM binding z-score [6]: -0.153 | PBM binding z-score [7]: -0.655 | PBM binding z-score [8]: -0.651 | PBM binding z-score [9]: -0.541

CCGAATAGGTTATGGGGCATTCAGGCAACGGTGA
PBM binding z-score [1]: 1.11 | PBM binding z-score [2]: 1.06 | PBM binding z-score [3]: 0.917 | PBM binding z-score [4]: 0.132 | PBM binding z-score [5]: 1.31 | PBM binding z-score [6]: 0.696 | PBM binding z-score [7]: -0.0047 | PBM binding z-score [8]: 0.258 | PBM binding z-score [9]: -0.175

TCTTTTAGATCAGCAGGTTAAGAAAGCTGGCCAA
PBM binding z-score [1]: 0.0082 | PBM binding z-score [2]: 0.209 | PBM binding z-score [3]: 0.197 | PBM binding z-score [4]: 1.02 | PBM binding z-score [5]: 0.581 | PBM binding z-score [6]: 0.357 | PBM binding z-score [7]: -0.515 | PBM binding z-score [8]: 0.691 | PBM binding z-score [9]: 0.00166

TCATATAGGTAAACAGGTGAAAATCCGTAAGTTA
PBM binding z-score [1]: 0.649 | PBM binding z-score [2]: 0.838 | PBM binding z-score [3]: 0.551 | PBM binding z-score [4]: 1.57 | PBM binding z-score [5]: 1.52 | PBM binding z-score [6]: 0.866 | PBM binding z-score [7]: 0.391 | PBM binding z-score [8]: 1.39 | PBM binding z-score [9]: 0.265

CGCACTAGGTCAAGGACAGTGAATCTCCGCACGC
PBM binding z-score [1]: 3.34 | PBM binding z-score [2]: 3.82 | PBM binding z-score [3]: 4.48 | PBM binding z-score [4]: 1.72 | PBM binding z-score [5]: 2.63 | PBM binding z-score [6]: 3.03 | PBM binding z-score [7]: 2.15 | PBM binding z-score [8]: 1.28 | PBM binding z-score [9]: 0.387

GCTATTAGTTGAAAGGGCAACCGGATGATTCTCG
PBM binding z-score [1]: 2.11 | PBM binding z-score [2]: 1.41 | PBM binding z-score [3]: 1.33 | PBM binding z-score [4]: 0.824 | PBM binding z-score [5]: 1.22 | PBM binding z-score [6]: 0.688 | PBM binding z-score [7]: -0.119 | PBM binding z-score [8]: 0.47 | PBM binding z-score [9]: 0.228

TCTACTAGGTCAGTTGGTCAGCTAACGAGCTGCC
PBM binding z-score [1]: 2.91 | PBM binding z-score [2]: 2.74 | PBM binding z-score [3]: 3.58 | PBM binding z-score [4]: 1.19 | PBM binding z-score [5]: 1.24 | PBM binding z-score [6]: 1.28 | PBM binding z-score [7]: 0.622 | PBM binding z-score [8]: 0.701 | PBM binding z-score [9]: 0.162

ACAGACAGGTGATGAAGGTAACTCAGGCTATCAT
PBM binding z-score [1]: 0.446 | PBM binding z-score [2]: 0.303 | PBM binding z-score [3]: 0.521 | PBM binding z-score [4]: -0.295 | PBM binding z-score [5]: 0.205 | PBM binding z-score [6]: 0.774 | PBM binding z-score [7]: 0.267 | PBM binding z-score [8]: 0.0426 | PBM binding z-score [9]: -0.205
